The structures appear in SMILES notation. Calls of active or inactive are those of the source. Where a call stands in place of a potency, no number is given. Calls come from the whole dose curve; as a rule, active = well fitted curve in the direction sought with a large enough effect in the repeat runs; inconclusive = weak or mixed curves; inactive = flat fitted curve, though single readings scatter.
Tags give direction and shape of the fitted curve or compound fluorescence and quenching.

A short description of one assay: qHTS assay to test for compound auto fluorescence at 590 nm (red) in HepG2 cell free culture (AID 720684). As to conditions: cell-free medium autofluorescence, red 540/590 nm; series mostly up to 91.3 µM. The essentials: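 Compound was pinned into wells holding MEM with 10% FBS and no cells, and red fluorescence was read at Ex/Em 540/590 nm. Signal is expressed as auto fluorescence equivalency relative to Rose Bengal sodium.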
On the technique in general: In qHTS, concentration-response curves come from the screen itself.
On to `c1ccc2c(c1)cc1ccc3cccc4ccc2c1c34`, for which the outcome was inactive.
With `COP(=O)(OC)O/C(=C\Cl)c1cc(Cl)c(Cl)cc1Cl`, the compound was called inactive.
Same read-out and setting: the same measure for `C#CC1(O)CCCCC1`: “inactive”; for `CCC(C)c1cccc(C(C)CC)c1O` (configuration not stated): “inactive”.
For the compound `O=C(Cl)c1ccccc1F`, the outcome was inactive.
As for `c1csc(-c2ccc(-c3cccs3)s2)c1`, the outcome was inactive.
For the compound `CC(=O)C(Cl)C(=O)N(C)C` (configuration not stated), the compound was called inactive.

Another assay in a line: qHTS assay to test for compound auto fluorescence at 460 nm (blue) in HepG2 cell free culture (AID 720685). Note: potency is the fitted concentration of half-maximal effect. Conditions: Cell-free culture medium, blue autofluorescence 405/460 nm; series mostly up to 91.3 µM. The essentials:
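Compound (23 nL) or DMSO pinned into cell-free MEM with 10% FBS; blue fluorescence read at 405/460 nm excitation/emission, expressed as auto-fluorescence equivalency to triamterene.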
For the compound `Cc1c([N+](=O)[O-])c(C)c([N+](=O)[O-])c(C(C)(C)C)c1[N+](=O)[O-]`, the Potency entry is “inactive”.
Still for that read-out and setting: the entry for `N#CC(C#N)=NNc1cccc(Cl)c1` is “inactive”; for `Brc1ccc(Oc2ccc(Br)cc2Br)c(Br)c1` it is “inactive”.
As to `CCOP(=O)(Sc1ccccc1)Sc1ccccc1`, the Potency entry is “inactive”.
Consider `Oc1cc(Cl)cc(Cl)c1`, for which the Potency result was “inactive”.
Still for that read-out and setting: the entry for `CC(=O)[O-].CC(=O)[O-].CC(=O)[O-].[Cr+3]` is “inactive”.
`Cc1cc2c3c(c1)C(c1ccccc1)=N[C@@H](NC(=O)c1ccncc1)C(=O)N3CC2`: the Potency result is “inactive”.
Still for that read-out and setting: the same measure for `COc1ccc2[nH]cc(CCN(C(C)C)C(C)C)c2c1`: “inactive”; for `O=C1C2(Cl)C3(Cl)C4(Cl)C(Cl)(Cl)C5(Cl)C3(Cl)C1(Cl)C5(Cl)C24Cl` (configuration not stated): “inactive”; for `CC(C)N(C(=O)CCl)c1ccccc1`: “inactive”.
For the compound `CCNc1nc(NC(C)C(C)C)nc(SC)n1` (configuration not stated), the Potency entry is “inactive”.
Take `CCCN`: the Potency entry was “inactive”.
As to `CC(=O)[O-].CC(=O)[O-].CC(=O)[O-].[Sb+3]`, the fluorescence, % of fluorescent control is -0.11% [at 3.72 µM] (inactive).
As to `Nc1cc(Cl)ccc1Cl`, the Potency entry is “inactive”.
Still for that read-out and setting: the same measure for `CN1CCc2cc3c(cc2C1O)OCO3` (configuration not stated): 39.8 µM [fluorescent] (active); for `NC1CCC(CC2CCC(N)CC2)CC1` (configuration not stated): “inactive”.
As to `COP(=O)(OC)O/C(=C\Cl)c1cc(Cl)c(Cl)cc1Cl`, the Potency result is “inactive”.
Regarding `CCCC[N+]1(C)CCCC1` (tested in a mixture with another compound), the Potency entry was “inactive”.
Take `c1ccc2nc(N3CCNCC3)ccc2c1`: the Potency entry is “inactive”.
For `CCCCN(CCCC)C(=S)[S-].CCCCN(CCCC)C(=S)[S-].[Ni+2]`, the Potency entry is “inactive”.
The same measure, in the same setting: the same measure for `O=C(Nc1ccc(F)cc1F)c1cccnc1Oc1cccc(C(F)(F)F)c1`: “inactive”; for `CC(C)=CC1C(C(=O)OC(C#N)c2cccc(Oc3ccccc3)c2)C1(C)C` (configuration not stated): “inactive”; for `CC1(C)C(C=C(Cl)Cl)C1C(=O)OC(C#N)c1ccc(F)c(Oc2ccccc2)c1` (configuration not stated): “inactive”.
Regarding `C#CC1(O)CCCCC1`, the Potency entry was “inactive”.
On to `C=Cc1cccc(CCl)c1`, for which the Potency result is “inactive”.
For the compound `CCC(C)c1cccc(C(C)CC)c1O` (configuration not stated), the Potency entry is “inactive”.
As to `C[C@H]1[C@H](c2ccc(Cl)cc2)SC(=O)N1C(=O)NC1CCCCC1`, the Potency entry is “inactive”.
Turning to `N#Cc1ccc(N(CC(N)=O)CC(F)(F)F)cc1C(F)(F)F`, the Potency result was “inactive”.
In the case of `O=C(Cl)c1ccccc1F`, the Potency entry was “inactive”.
As to `CCOC(=O)Cc1ccccc1`, the Potency entry is “inactive”.
With `Brc1cccc(-c2ccccc2)c1`, the Potency entry is “inactive”.
`CC(C)Br`: the Potency entry was “inactive”.
On the same count and under the same terms, the same measure for `CC(=O)C(Cl)C(=O)N(C)C` (configuration not stated): “inactive”; for `ClC(Cl)C(Cl)(Cl)Cl`: “inactive”; for `CC(C)C(Br)C(=O)NC(N)=O` (configuration not stated): “inactive”.

The values above are taken from PubChem BioAssay (Tox21).
